Assay results from the supplement of paper PMC10849652.
About 7,900 targets were measured; listed, in parts, are those with a hit and a random draw of the rest. About 0.6% of all pairs of compound and target were hits. Values without a mark were called inactive.

Assays:
Assay in all cases: log2 fold change, soluble protein after heating vs DMSO (PISA); higher = thermal stabilisation; K562 cells, 10 uM, 30 min; active = over 0.2 and 3.5 SD of the protein, either way, in both replicates (recomputed)
[1] = compound: Cc1ccc(NC(=O)c2ccc(CN3CC[C@H](N(C)C)C3)c(C(F)(F)F)c2)cc1Nc1nccc(-c2cncnc2)n1 [bafetinib]
How it was run: (§1)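 K562 cells at 2×10^6 cells/mL were exposed to 10 μM compound for 30 min, then aliquots were heated for 3 min across 48°C-58°C, pooled, and extracted in PBS containing 0.5% NP-40 at 4°C. The supernatant after 21,000xg for 90 min was taken as soluble protein and measured by TMTpro 16plex LC-MS/MS with channel sums equalised. Thermal stability is reported relative to control samples, with values from duplicates. Fold changes are given on a log2 scale.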

[2] = compound: Cc1cccc(CC(=O)N2CCc3c2ccc(-c2cn(C)c4ncnc(N)c24)c3F)n1
How it was run: as §1

[3] = compound: Cc1cn(-c2cc(NC(=O)c3ccc(C)c(Nc4nccc(-c5cccnc5)n4)c3)cc(C(F)(F)F)c2)cn1 [nilotinib]
How it was run: as §1

[4] = compound: Cc1nc(Nc2n[nH]c3c2CN(C(=O)N[C@H](CN(C)C)c2ccccc2)C3(C)C)c2sccc2n1
How it was run: as §1

[5] = compound: Cc1nc(Nc2ncc(C(=O)Nc3c(C)cccc3Cl)s2)cc(N2CCN(CCO)CC2)n1 [dasatinib]
How it was run: as §1

[6] = compound: Cc1ncc(-c2ccnc(Nc3ccc(S(C)(=O)=O)cc3)n2)n1C(C)C
How it was run: as §1

[7] = compound: Cn1cc(-c2ccc3c(c2)CCN3C(=O)Cc2cccc(C(F)(F)F)c2)c2c(N)ncnc21
How it was run: as §1

[8] = compound: Cn1cc(-c2ccc3nnc(C(F)(F)c4ccc5ncccc5c4)n3n2)cn1
How it was run: as §1

[9] = compound: Cn1cncc1[C@@](N)(c1ccc(Cl)cc1)c1ccc2c(c1)c(-c1cccc(Cl)c1)cc(=O)n2C [tipifarnib]
How it was run: as §1

[10] = compound: FC(F)(F)c1ccc(/C=C/c2nc(COc3ccc(CCCCn4ccnn4)cc3)co2)cc1 [mubritinib]
How it was run: as §1

Sequence of UniProt Q86WC4 (Q86WC4 whole entry, looked up): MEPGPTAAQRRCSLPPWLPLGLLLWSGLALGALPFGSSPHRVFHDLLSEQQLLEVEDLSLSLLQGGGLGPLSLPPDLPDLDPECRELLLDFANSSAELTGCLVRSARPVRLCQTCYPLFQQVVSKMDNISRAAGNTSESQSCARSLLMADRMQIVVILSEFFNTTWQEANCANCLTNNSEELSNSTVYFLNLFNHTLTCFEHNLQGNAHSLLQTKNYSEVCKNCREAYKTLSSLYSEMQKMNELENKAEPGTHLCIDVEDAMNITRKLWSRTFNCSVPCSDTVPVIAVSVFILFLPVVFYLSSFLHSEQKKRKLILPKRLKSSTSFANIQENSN
Sequence of UniProt Q5TFE4 (Q5TFE4 whole entry, looked up): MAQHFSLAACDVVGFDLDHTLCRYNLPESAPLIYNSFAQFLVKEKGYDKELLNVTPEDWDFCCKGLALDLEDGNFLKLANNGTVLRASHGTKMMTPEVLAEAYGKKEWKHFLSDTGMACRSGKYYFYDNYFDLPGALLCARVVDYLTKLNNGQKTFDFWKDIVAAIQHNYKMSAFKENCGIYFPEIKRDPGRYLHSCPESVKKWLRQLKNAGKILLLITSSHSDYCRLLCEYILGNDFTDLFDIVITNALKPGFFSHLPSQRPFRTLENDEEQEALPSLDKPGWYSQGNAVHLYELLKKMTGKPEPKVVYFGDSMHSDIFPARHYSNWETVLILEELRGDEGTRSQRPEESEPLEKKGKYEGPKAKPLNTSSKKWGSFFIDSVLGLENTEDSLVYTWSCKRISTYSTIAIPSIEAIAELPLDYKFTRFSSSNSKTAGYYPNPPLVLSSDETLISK
Sequence of UniProt Q9Y605 (Q9Y605 whole entry, looked up): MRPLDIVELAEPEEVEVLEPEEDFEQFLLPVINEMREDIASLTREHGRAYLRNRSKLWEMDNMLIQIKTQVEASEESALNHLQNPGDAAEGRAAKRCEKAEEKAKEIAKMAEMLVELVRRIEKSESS
Sequence of UniProt P22059 (P22059 whole entry, looked up): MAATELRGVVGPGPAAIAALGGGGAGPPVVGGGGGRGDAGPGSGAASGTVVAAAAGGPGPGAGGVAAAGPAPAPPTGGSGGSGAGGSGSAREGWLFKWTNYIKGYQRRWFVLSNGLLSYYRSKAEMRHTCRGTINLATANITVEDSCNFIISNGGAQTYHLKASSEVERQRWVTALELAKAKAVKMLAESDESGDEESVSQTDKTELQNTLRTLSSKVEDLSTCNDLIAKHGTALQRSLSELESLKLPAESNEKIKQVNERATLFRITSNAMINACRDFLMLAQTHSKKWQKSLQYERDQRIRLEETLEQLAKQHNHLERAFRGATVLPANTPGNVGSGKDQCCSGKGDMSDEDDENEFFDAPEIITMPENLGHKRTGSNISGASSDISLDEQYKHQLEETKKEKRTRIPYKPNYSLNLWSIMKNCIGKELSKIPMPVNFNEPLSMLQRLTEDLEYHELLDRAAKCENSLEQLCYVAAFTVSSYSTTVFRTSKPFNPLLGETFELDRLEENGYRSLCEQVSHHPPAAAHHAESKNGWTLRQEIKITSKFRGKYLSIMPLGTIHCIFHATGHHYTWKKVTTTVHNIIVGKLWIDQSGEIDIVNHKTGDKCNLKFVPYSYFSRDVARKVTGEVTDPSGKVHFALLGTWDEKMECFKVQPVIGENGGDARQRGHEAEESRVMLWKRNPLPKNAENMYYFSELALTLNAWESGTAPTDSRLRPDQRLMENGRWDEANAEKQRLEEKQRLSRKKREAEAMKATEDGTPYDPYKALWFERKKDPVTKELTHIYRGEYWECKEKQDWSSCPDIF
Sequence of UniProt P49757 (P49757 whole entry, looked up): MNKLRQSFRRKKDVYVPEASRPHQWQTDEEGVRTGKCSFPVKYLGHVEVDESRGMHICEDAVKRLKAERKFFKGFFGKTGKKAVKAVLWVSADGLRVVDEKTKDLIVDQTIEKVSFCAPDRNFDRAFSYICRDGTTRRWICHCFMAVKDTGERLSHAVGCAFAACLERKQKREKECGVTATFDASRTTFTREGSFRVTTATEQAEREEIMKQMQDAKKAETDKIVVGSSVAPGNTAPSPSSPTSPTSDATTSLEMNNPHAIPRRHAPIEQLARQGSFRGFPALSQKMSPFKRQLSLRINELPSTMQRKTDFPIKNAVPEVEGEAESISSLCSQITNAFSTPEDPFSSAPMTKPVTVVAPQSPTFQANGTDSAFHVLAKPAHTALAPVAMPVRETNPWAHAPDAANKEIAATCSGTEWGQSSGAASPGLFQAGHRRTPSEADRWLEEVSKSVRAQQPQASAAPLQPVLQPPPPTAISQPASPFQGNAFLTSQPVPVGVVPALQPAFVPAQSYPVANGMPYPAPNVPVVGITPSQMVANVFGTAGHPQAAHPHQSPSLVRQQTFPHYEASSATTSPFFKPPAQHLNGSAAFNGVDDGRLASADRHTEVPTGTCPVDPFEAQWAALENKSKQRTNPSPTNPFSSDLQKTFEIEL
Sequence of UniProt O75376 (O75376 whole entry, looked up): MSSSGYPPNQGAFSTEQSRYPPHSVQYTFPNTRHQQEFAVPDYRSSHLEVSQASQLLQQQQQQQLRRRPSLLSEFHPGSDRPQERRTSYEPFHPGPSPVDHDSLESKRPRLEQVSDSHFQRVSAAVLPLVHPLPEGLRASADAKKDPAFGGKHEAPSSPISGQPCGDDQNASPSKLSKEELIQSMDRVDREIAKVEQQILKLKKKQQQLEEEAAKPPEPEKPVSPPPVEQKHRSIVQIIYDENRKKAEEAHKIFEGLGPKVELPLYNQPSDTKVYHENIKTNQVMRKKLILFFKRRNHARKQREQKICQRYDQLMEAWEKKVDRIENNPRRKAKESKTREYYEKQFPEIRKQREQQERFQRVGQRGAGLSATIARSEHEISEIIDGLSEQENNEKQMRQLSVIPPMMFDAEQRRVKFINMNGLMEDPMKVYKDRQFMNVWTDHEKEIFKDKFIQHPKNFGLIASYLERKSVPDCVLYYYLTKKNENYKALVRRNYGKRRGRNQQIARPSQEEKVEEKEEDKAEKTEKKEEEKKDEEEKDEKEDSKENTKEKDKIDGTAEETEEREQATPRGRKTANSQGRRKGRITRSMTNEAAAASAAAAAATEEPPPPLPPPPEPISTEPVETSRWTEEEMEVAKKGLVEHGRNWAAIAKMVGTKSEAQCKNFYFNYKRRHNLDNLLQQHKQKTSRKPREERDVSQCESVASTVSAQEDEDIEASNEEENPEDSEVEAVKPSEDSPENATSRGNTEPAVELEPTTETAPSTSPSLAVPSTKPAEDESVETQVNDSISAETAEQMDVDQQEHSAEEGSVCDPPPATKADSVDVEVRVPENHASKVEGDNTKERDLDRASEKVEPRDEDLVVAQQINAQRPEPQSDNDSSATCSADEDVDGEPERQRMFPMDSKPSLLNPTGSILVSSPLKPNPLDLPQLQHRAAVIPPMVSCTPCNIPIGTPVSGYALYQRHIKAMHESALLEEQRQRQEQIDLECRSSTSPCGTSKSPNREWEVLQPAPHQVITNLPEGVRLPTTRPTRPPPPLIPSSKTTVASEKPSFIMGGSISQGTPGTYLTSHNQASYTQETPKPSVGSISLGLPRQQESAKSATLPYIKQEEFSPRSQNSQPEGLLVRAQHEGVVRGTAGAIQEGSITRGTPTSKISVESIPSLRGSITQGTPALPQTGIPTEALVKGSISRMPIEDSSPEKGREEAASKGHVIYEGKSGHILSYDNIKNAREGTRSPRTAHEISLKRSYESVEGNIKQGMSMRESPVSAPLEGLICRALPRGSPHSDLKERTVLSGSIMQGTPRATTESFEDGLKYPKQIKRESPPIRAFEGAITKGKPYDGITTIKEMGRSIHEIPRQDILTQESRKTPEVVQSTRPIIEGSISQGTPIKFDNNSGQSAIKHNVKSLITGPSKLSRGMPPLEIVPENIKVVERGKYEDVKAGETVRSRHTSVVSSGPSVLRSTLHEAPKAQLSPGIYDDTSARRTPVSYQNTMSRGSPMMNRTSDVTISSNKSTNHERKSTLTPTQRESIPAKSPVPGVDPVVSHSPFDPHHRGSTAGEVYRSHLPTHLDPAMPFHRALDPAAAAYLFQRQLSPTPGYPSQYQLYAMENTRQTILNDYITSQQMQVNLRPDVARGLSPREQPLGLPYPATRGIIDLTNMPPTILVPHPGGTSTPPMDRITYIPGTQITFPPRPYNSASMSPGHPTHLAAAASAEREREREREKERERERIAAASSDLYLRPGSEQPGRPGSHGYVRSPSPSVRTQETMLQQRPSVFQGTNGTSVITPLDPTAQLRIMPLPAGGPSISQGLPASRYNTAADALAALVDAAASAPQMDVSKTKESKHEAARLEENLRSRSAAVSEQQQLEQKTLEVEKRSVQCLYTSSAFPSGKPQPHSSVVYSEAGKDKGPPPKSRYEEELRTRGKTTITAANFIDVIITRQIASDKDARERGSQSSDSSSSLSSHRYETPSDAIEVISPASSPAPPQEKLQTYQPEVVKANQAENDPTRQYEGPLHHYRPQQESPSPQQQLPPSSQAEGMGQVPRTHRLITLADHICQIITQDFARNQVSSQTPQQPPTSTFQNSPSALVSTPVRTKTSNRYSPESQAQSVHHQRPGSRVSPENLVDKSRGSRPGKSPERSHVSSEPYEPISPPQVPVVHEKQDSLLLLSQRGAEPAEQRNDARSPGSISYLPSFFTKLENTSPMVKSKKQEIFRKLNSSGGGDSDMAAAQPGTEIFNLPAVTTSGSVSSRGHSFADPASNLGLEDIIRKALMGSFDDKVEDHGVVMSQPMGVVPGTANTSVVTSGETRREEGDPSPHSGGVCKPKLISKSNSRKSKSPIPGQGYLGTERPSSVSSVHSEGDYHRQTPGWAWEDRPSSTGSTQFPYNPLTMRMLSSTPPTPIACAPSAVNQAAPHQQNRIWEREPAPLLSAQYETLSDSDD
Sequence of UniProt P00846 (P00846 whole entry, looked up): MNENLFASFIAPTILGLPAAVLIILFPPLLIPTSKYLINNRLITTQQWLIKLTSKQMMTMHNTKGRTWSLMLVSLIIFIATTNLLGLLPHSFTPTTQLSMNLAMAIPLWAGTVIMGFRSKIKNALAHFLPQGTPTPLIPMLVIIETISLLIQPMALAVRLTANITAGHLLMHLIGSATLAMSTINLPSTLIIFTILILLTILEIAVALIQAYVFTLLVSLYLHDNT

Target	log2 fold change [1]	log2 fold change [2]	log2 fold change [3]	log2 fold change [4]	log2 fold change [5]	log2 fold change [6]	log2 fold change [7]	log2 fold change [8]	log2 fold change [9]	log2 fold change [10]
MKRN2 (UniProt Q9H000)	0.073	-0.194	-0.048	-0.062	-0.088	0.066	-0.284	-0.099	-0.01	-0.142
NOP58 (UniProt Q9Y2X3)	0.146	-0.154	0.03	-0.194	0.266	-0.142	-0.194	-0.093	0.067	-0.071
NAP1L1 (UniProt P55209)	-0.018	-0.094	0.009	-0.044	0.05	0.022	-0.004	-0.039	0.001	-0.014
NFYB (UniProt P25208)	-0.086	-0.006	0.074	-0.067	0.124	0.034	-0.012	-0.06	-0.019	0.127
OTUD6B (UniProt Q8N6M0)	-0.014	0.105	-0.114	-0.067	-0.142	-0.031	0.044	0.067	-0.039	-0.02
NACC1 (UniProt Q96RE7)	-0.03	-0.039	-0.165	-0.109	-0.198	-0.12	-0.041	0.034	-0.084	-0.03
MMS19 isoform 8 (UniProt Q96T76)	-0.014	0.092	-0.038	-0.027	-0.205	-0.002	-0.021	0.02	-0.055	-0.019
MYH11 isoform 2 (UniProt P35749)	-0.055	-0.016	0.05	0.014	-0.027	-0.025	0.039	-0.001	0.005	0.007
OXSR1 (UniProt O95747)	-0.014	-0.012	-0.083	-0.029	-0.179	0.031	0.038	0.005	-0.117	-0.05
NELFA (UniProt Q9H3P2)	-0.145	0.027	0.032	-0.311	-0.112	-0.152	0.015	0.018	-0.141	-0.034
NOB1 (UniProt Q9ULX3)	0.014	0.093	-0.044	-0.005	-0.054	-0.045	-0.003	0.059	-0.106	-0.043
NFATC2 (UniProt Q13469)	0.006	0.066	-0.135	-0.341	-0.213	-0.445 (active)	-0.025	-0.075	-0.029	-0.124
OSBP (UniProt P22059)	-0.017	0.005	0.123	-0.257 (active)	-0.08	-0.067	-0.024	-0.024	-0.085	0.012
OGFOD1 (UniProt Q8N543)	-0.042	-0.033	-0.015	0.039	-0.009	-0.021	0.01	0.078	-0.05	-0.04
NDUFB7 (UniProt P17568)	0	0.164	-0.029	0.057	0.022	-0.053	0.043	0.01	-0.029	-0.007
OSTM1 (UniProt Q86WC4)	-0.208	0.091	0.044	0.017	-0.086	-0.068	0.076	0.029	0.008	-0.048
NT5DC1 (UniProt Q5TFE4)	0.043	0.004	0.099	0.069	0.033	-0.016	0.045	0.069	-0.043	0.001
NCOR1 (UniProt O75376)	-0.009	-0.056	0.182	-0.046	-0.091	0.058	0.041	-0.049	0.103	0.041
MRPS15 (UniProt P82914)	0.126	0.159	-0.33	0.056	-0.046	0.07	0.05	0.032	-0.105	0.172
NUMB (UniProt P49757)	-0.013	0.022	-0.05	-0.078	0.017	-0.12	0.063	-0.008	0.059	-0.053
MON1B (UniProt Q7L1V2)	-0.071	0.004	0.025	0.015	-0.099	-0.048	0.038	0.012	-0.011	0.065
NBN (UniProt O60934)	-0.021	0.031	0.018	-0.198	-0.171	0.048	0.031	0.064	-0.016	0.131
NDUFA9 (UniProt Q16795)	-0.019	0.033	-0.056	0.005	-0.127	0.012	0.002	-0.007	-0.033	0.223 (active)
NMNAT1 (UniProt Q9HAN9)	0.052	-0.034	-0.073	0.023	0.159	-0.047	-0.143	-0.21	0.118	-0.047
MRFAP1 (UniProt Q9Y605)	-0.045	-0.08	-0.174	-0.064	-0.054	0.051	-0.024	0.011	-0.261	-0.075
NGLY1 (UniProt Q96IV0)	0.039	0.055	-0.068	-0.038	-0.064	0.021	-0.009	-0.034	-0.067	-0.062
NMD3 (UniProt Q96D46)	0.071	0.03	0.025	0.316 (active)	0.014	0.123	0.083	0.028	-0.107	0.083
MRPL47 (UniProt Q9HD33)	0.264	-0.263	-0.124	0.118	0.016	0.073	-0.174	-0.085	0.103	-0.029
MT-ATP6 (UniProt P00846)	0.162	0.086	0.006	0.005	-0.101	-0.043	-0.024	0.11	0.231	0.028
MRPS31 (UniProt Q92665)	0.066	0.042	-0.041	0.093	-0.012	0.065	0.078	0.027	-0.002	0.138
